Laboratory results published in PubChem BioAssay (NCI).
Values joined by “and” are separate entries in the source; they are usually repeats but may differ in a detail not shown here. Equal values may be shown once. About 83,000 compounds went through this panel and 20% of them were active in at least one assay; those are over-represented in the sample as a whole.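 Activity criterion: percent growth below 10, measured after cells in 96-well plates were exposed to a single compound concentration for 48 hours.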 Active and inactive are the calls of the source.

system: MDA-MB-468 breast; assay: NCI-60 one-dose screen, 48 h (100 = growth as untreated, 0 = no growth, -100 = all killed); details: 10 µM unless noted

SMILES | growth
COc1ccc(C2=Nc3c(N)ncnc3NC(c3cccc(Nc4ccnc5cc(C(F)(F)F)ccc45)c3)C2)cc1 (stereo not given) | 46.9% (inactive)
CC1=C2[C@@H](CC1)[C@]1(C)O[C@@](c3ccccc3)(C[C@H]1OC(=O)CO)[C@H]2OC(=O)/C=C/c1ccccc1 | 91.1% (inactive)
CC1c2ccccc2N(S(=O)(=O)c2ccccc2)C1C (stereo not given) | 37.9% (inactive)
CCN(CC)CCOc1nc2ccccc2c2c1-c1ccc(OC)cc1C2=O | 14.3% (inactive)
Cn1cc(-c2ccc(-c3cn(C)c4ncccc34)[nH]2)c2cccnc21 | -23.7% (active)
NNC(=S)N/N=C/c1ccccn1 | 8.55% (active)
Brc1cc(-c2cc(-c3ccc4c(c3)OC=CO4)[nH]n2)cs1 | 30% (inactive)
COc1ccc(N(C)c2nc(Cl)nc3cnn(C)c23)cc1 | 26.9% (inactive)
O=C1/C(=C/c2ccccc2[N+](=O)[O-])Oc2ccc(O)c(O)c21 | 37.5% (inactive)
COc1ccc(C2=Nc3c(N)nc(N)nc3NC(c3cccc(Nc4ccnc5cc(C(F)(F)F)ccc45)c3)C2)cc1 (stereo not given) | 46.1% (inactive)
CN1c2ccccc2[C@]2(Cc3ccccc3)Cc3ccccc3N[C@H]12 | 115% (inactive)
Oc1cccc2ccc(N/N=C/c3cc(CN4CCOCC4)c(O)c4ncccc34)nc12 | -24.6% (active)
CC1(C)C2CCC(O)(C(=O)O)C1C2 (stereo not given) | 106% (inactive)
O=C(CCCCCCc1nc2ccc(Br)cc2[nH]1)NO | -1.04% (active)
CC(O)CNC(Cc1ccccc1)c1ccc2c(c1)OCO2 (stereo not given) | 101% (inactive)
Cn1ccc(Cc2cnc(N)s2)n1 | 103% (inactive)
COc1ccc2c(c1)c(-c1nn3cc(-c4cccs4)nc3s1)cn2C | 71.5% (inactive)
COc1ccc(C(=O)c2cc3c(N)c(C(=O)Nc4ccc(Br)cc4)sc3nc2C)cc1 | 72.8% (inactive)
O=C(Nc1ccc(Cl)cc1F)c1cc(I)ccc1O | 41.4% (inactive)
CCCCCCCCCCCCSC(=NC)NC | -9.65% (active) and 32.3% (inactive)

SMILES | growth
Nc1ccc(-c2cc3c(NCc4ccccc4)ncnc3s2)cc1 | 4.36% (active)
COc1ccc(/C=C/c2c(C(=O)/C=C/c3ccccc3)c(C)nc3ccccc23)cc1 | 12.8% (inactive)
Oc1ccccc1-c1nnc(SCc2ccc(O)c3ncccc23)o1 | 44.4% (inactive)
CN(C)CCCNc1nc2ccccc2c2c(=O)c3cc(F)ccc3sc12 | -6.97% (active)
N#Cc1ccc(NC(=O)Nc2ccc(Cc3ccc(NC(=O)Nc4ccc(C#N)cc4)cc3)cc2)cc1 | -7.75% (active)
C=C(C)[C@@H]1CC[C@]2(COC(=O)c3ccccc3C(=O)O)CC[C@]3(C)[C@H](CC[C@@H]4[C@@]5(C)CCCNC(C)(C)[C@@H]5CC[C@]43C)[C@@H]12 | 52% (inactive)
CC1(C)CC(=O)c2cc3c(N)c(C(=O)Nc4ccc(Cl)cc4)sc3nc2C1 | 110% (inactive)
O=c1nc(-c2ccccc2)c2cc(-c3ccc(N4CCOCC4)cc3)ccc2[nH]1 | 77.4% (inactive)
COc1ccc(-c2ccc(-c3ccc(C(=N)N)o3)o2)cc1 | 15.3% (inactive)
CCN(CC)CCCCCCNc1cc(OC)c(Cl)c2cccnc12 | 32.1% (inactive)
CC(C)OC(=O)OCOP(=O)(OCOC(=O)OC(C)C)C1CCCN(O)C1=O (stereo not given) | 36.3% (inactive)
CC(C)(C)c1nn(-c2ccccc2)c2c1C(=O)CSC(c1ccccc1Cl)N2 (stereo not given) | 19.8% (inactive)
O=S(=O)(Oc1ccc(-c2ccc3sccc3c2)cc1)c1ccc(F)cc1 | 86.9% (inactive)
Nc1cc(C(=O)O)[nH]c(=S)n1 | 95.3% (inactive)
O=C(CCCCN1CCOCC1)Nc1ccc(Cn2nnc3c2C(=O)c2nnn(Cc4ccc(NC(=O)CCCCN5CCOCC5)cc4)c2C3=O)cc1 | -76.9% (active)
CCN1Cc2c(/C=C/c3ccccc3)nc3ccc(OC)cc3c2N(c2cccc(Cl)c2)C1 | 48.3% (inactive)
COc1cc2ncnc(Nc3ccc(S(=O)(=O)Nc4cc(C)on4)cc3)c2cc1OCCCN1CCN(c2ccc(F)cc2)CC1 | 103% (inactive)
CCOC(=O)c1c(Nc2ccccc2)nn2c(N)c(C#N)c(-c3ccc(F)cc3)nc12 | 82.5% (inactive)
NCCOc1ccccc1/C=C1\c2ccccc2-c2ccc([N+](=O)[O-])cc21 | -36.1% (active)
Cc1cc(C)n(C(=O)c2sc(=S)n(-c3ccccc3)c2N=Nc2c(N)n[nH]c2N)n1 | 112% (inactive)
